Compounds without any hit were thinned out: in the full panel of roughly 79,000, 15% have a hit. A number with no mark means an inactive call. Calls of active or inactive are those of the source. Rule as the data show it: active = growth inhibition above about 70%; inactive = the rest.
Columns and labels:
[1] = NCI Yeast Anticancer Drug Screen. Data for the rad50 strain (AID 155);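 also: 0% = growth of vehicle-only cultures of the same strain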; settings: S. cerevisiae rad50 strain growth inhibition, active compounds read high
In short: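 Cells are treated with compound, grown, and their growth is then scored against vehicle-only cultures of the same repair-deficient yeast strain.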

[2] = NCI Yeast Anticancer Drug Screen. Data for the mec2-1 strain (AID 157); settings: S. cerevisiae mec2-1 strain, active compounds read high
In short: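 Using mec2-1 yeast: add compound, measure growth, express inhibition versus vehicle-treated cultures.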

[3] = NCI Yeast Anticancer Drug Screen. Data for the sgs1 mgt1 strain (AID 161);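 also: 0% = growth of cultures given vehicle only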; settings: S. cerevisiae sgs1 mgt1 strain, active compounds read high
In short: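 This yeast growth screen uses a strain with defined DNA-repair lesions; compound-treated growth is compared with vehicle-treated growth.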

[4] = NCI Yeast Anticancer Drug Screen. Data for the cln2 rad14 strain (AID 165);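 also: 0% = growth equal to vehicle treated cultures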; settings: S. cerevisiae cln2 rad14 strain, active compounds read high
In short: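 Yeast strain cln2 rad14, bearing defects in cell cycle control and DNA repair, serves as the test system; values reflect growth inhibition compared with vehicle.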

[5] = NCI Yeast Anticancer Drug Screen. Data for the bub3 strain (AID 167); settings: S. cerevisiae bub3 mutant strain, active compounds read high
In short: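 Part of a panel of yeast mutants defective in DNA damage repair or cell cycle regulation. Each strain is grown with compound, and inhibition is calculated relative to solvent-treated cultures.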

[6] = NCI Yeast Anticancer Drug Screen. Data for the mlh1 rad18 strain (AID 175); settings: S. cerevisiae mlh1 rad18 strain growth inhibition, active compounds read high
In short: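 Steps: expose repair-defective yeast to compound; measure growth; express inhibition against vehicle-treated controls.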

[7] = at 5.0 µM (retest, dose inferred, filed as 0.5)
[8] = at 50.0 µM (retest, dose inferred, filed as 5.0)

For `O=c1[nH]cc(F)c(=O)n1C1CCCCO1` (stereo not given), the growth inhibition [1, 7] was 30%, the growth inhibition [1, 8] was 41% and the growth inhibition ([1]; at 50.0 µM) was 46%. The growth inhibition [2, 7] was 16%, the growth inhibition [2, 8] was 34% and the growth inhibition ([2]; at 50.0 µM) was 49.5%. The growth inhibition [3, 7] was 46%, the growth inhibition [3, 8] was 72% (active) and the growth inhibition ([3]; at 50.0 µM) was 71% (active). It also gave a growth inhibition [4, 7] of 46%, a growth inhibition [4, 8] of 49% and a growth inhibition ([4]; at 50.0 µM) of 12.2%. For the same compound, the growth inhibition [5, 7] was 42%, the growth inhibition [5, 8] was 59% and the growth inhibition ([5]; at 50.0 µM) was 34.5%. The growth inhibition [6, 7] was 23%, the growth inhibition [6, 8] was 35% and the growth inhibition ([6]; at 50.0 µM) was 6.85%.

In the case of `C[N+]1=C(/C=C\c2ccc(O)c3ccccc23)C(C)(C)c2ccccc21`, the growth inhibition [1, 7] is reported as -2%, the growth inhibition [1, 8] is reported as 82% (active) and the growth inhibition ([1]; at 50.0 µM) is reported as 40.5%. The growth inhibition [2, 7] was 3%, the growth inhibition [2, 8] was 89% (active) and the growth inhibition ([2]; at 50.0 µM) was 50.2%. The growth inhibition [3, 7] was -2%, the growth inhibition [3, 8] was 92% (active) and the growth inhibition ([3]; at 50.0 µM) was 36%. The growth inhibition [4, 7] was -4%, the growth inhibition [4, 8] was 83% (active) and the growth inhibition ([4]; at 50.0 µM) was 54.9%. The growth inhibition [5, 7] was 15%, the growth inhibition [5, 8] was 82% (active) and the growth inhibition ([5]; at 50.0 µM) was 38.5%. For the same compound, the growth inhibition [6, 7] was 28%, the growth inhibition [6, 8] was 82% (active) and the growth inhibition ([6]; at 50.0 µM) was 43.7%.

With `CC(C)C1=CC23CCC4C(C)(C(=O)O)CCCC4(C)C2CC1CC3C#N` (stereo not given) the growth inhibition [1, 7] was 19%, the growth inhibition [1, 8] was 56% and the growth inhibition ([1]; at 50.0 µM) was 98% (active). The growth inhibition [2, 7] was 18%, the growth inhibition [2, 8] was 34% and the growth inhibition ([2]; at 50.0 µM) was 98.5% (active). The growth inhibition [3, 7] was 12%, the growth inhibition [3, 8] was 42% and the growth inhibition ([3]; at 50.0 µM) was 98.5% (active). The growth inhibition [4, 7] was 3%, the growth inhibition [4, 8] was 57% and the growth inhibition ([4]; at 50.0 µM) was 97.1% (active). For the same compound, the growth inhibition [5, 7] was -1%, the growth inhibition [5, 8] was 49% and the growth inhibition ([5]; at 50.0 µM) was 98.5% (active). For the same compound, the growth inhibition [6, 7] was 13%, the growth inhibition [6, 8] was 39% and the growth inhibition ([6]; at 50.0 µM) was 98.2% (active).

For `CC(C)(C)c1cc(C(=O)[O-])c([OH2+])c(C(C)(C)C)c1.CC(C)(C)c1cc(C(=O)[O-])c([OH2+])c(C(C)(C)C)c1.[Mn+2]`, the growth inhibition [1, 7] was 22%, the growth inhibition [1, 8] was 59% and the growth inhibition ([1]; at 50.0 µM) was 99% (active). The growth inhibition [2, 7] was 27%, the growth inhibition [2, 8] was 60% and the growth inhibition ([2]; at 50.0 µM) was 98.8% (active). For the same compound, the growth inhibition [3, 7] was 21%, the growth inhibition [3, 8] was 42% and the growth inhibition ([3]; at 50.0 µM) was 98.5% (active). For the same compound, the growth inhibition [4, 7] was 42%, the growth inhibition [4, 8] was 78% (active) and the growth inhibition ([4]; at 50.0 µM) was 97% (active). For the same compound, the growth inhibition [5, 7] was 21%, the growth inhibition [5, 8] was 49% and the growth inhibition ([5]; at 50.0 µM) was 97% (active). For the same compound, the growth inhibition [6, 7] was 28%, the growth inhibition [6, 8] was 71% (active) and the growth inhibition ([6]; at 50.0 µM) was 98.2% (active).

In the case of `COC(=O)c1nnn(-c2cc(Cl)ccc2Cl)c1C(=O)c1ccc(Cl)c(Cl)c1`, the growth inhibition [1, 7] is reported as 12%, the growth inhibition [1, 8] is reported as 98% (active) and the growth inhibition ([1]; at 50.0 µM) is reported as 98.8% (active). The growth inhibition [2, 7] was 4%, the growth inhibition [2, 8] was 98% (active) and the growth inhibition ([2]; at 50.0 µM) was 96.8% (active). For the same compound, the growth inhibition [3, 7] was 14%, the growth inhibition [3, 8] was 98% (active) and the growth inhibition ([3]; at 50.0 µM) was 99% (active). The growth inhibition [4, 7] was 6%, the growth inhibition [4, 8] was 97% (active) and the growth inhibition ([4]; at 50.0 µM) was 95.5% (active). The growth inhibition [5, 7] was 18%, the growth inhibition [5, 8] was 99% (active) and the growth inhibition ([5]; at 50.0 µM) was 95.3% (active). The growth inhibition [6, 7] was 17%, the growth inhibition [6, 8] was 99% (active) and the growth inhibition ([6]; at 50.0 µM) was 99% (active).

In the case of `S=c1[nH]c(-c2ccccc2)cs1`, the growth inhibition [1, 7] is reported as -2%, the growth inhibition [1, 8] is reported as 77% (active) and the growth inhibition ([1]; at 50.0 µM) is reported as 79.5% (active). The growth inhibition [2, 7] was 0%, the growth inhibition [2, 8] was 71% (active) and the growth inhibition ([2]; at 50.0 µM) was 85.1% (active). For the same compound, the growth inhibition [3, 7] was 0%, the growth inhibition [3, 8] was 83% (active) and the growth inhibition ([3]; at 50.0 µM) was 92% (active). The growth inhibition [4, 7] was -15%, the growth inhibition [4, 8] was 73% (active) and the growth inhibition ([4]; at 50.0 µM) was 80.2% (active). The growth inhibition [5, 7] was -24%, the growth inhibition [5, 8] was 89% (active) and the growth inhibition ([5]; at 50.0 µM) was 74% (active). For the same compound, the growth inhibition [6, 7] was 1%, the growth inhibition [6, 8] was 89% (active) and the growth inhibition ([6]; at 50.0 µM) was 89.5% (active).

In the case of `CC(C)(C)OC(=O)N[C@H]1CC2(C=C(Cl)C(=O)C(Cl)=C2)OC1=O`, the growth inhibition [1, 7] is reported as 32%, the growth inhibition [1, 8] is reported as 70% (active) and the growth inhibition ([1]; at 50.0 µM) is reported as 86.5% (active). For the same compound, the growth inhibition [2, 7] was 16%, the growth inhibition [2, 8] was 72% (active) and the growth inhibition ([2]; at 50.0 µM) was 80.8% (active). The growth inhibition [3, 7] was 23%, the growth inhibition [3, 8] was 90% (active) and the growth inhibition ([3]; at 50.0 µM) was 90.8% (active). The growth inhibition [4, 7] was 13%, the growth inhibition [4, 8] was 31% and the growth inhibition ([4]; at 50.0 µM) was 69.2%. The growth inhibition [5, 7] was 14%, the growth inhibition [5, 8] was 83% (active) and the growth inhibition ([5]; at 50.0 µM) was 70.4% (active). For the same compound, the growth inhibition [6, 7] was 43%, the growth inhibition [6, 8] was 92% (active) and the growth inhibition ([6]; at 50.0 µM) was 81% (active).

Compound `CC1(C)CC(=O)C(CC2C(=O)c3ccccc3C2=O)C(=O)C1C(=O)C(=O)Nc1cccc2ccc(O)cc12` (stereo not given) has a growth inhibition [1, 7] of 28%, a growth inhibition [1, 8] of 48% and a growth inhibition ([1]; at 50.0 µM) of 7.85%. It also gave a growth inhibition [2, 7] of 25%, a growth inhibition [2, 8] of 23% and a growth inhibition ([2]; at 50.0 µM) of -13.3%. The growth inhibition [3, 7] was 10%, the growth inhibition [3, 8] was 39% and the growth inhibition ([3]; at 50.0 µM) was -8.6%. It also gave a growth inhibition [4, 7] of 22%, a growth inhibition [4, 8] of 39% and a growth inhibition ([4]; at 50.0 µM) of -7.7%. It also gave a growth inhibition [5, 7] of 30%, a growth inhibition [5, 8] of 36% and a growth inhibition ([5]; at 50.0 µM) of -31.9%. The growth inhibition [6, 7] was 32%, the growth inhibition [6, 8] was 52% and the growth inhibition ([6]; at 50.0 µM) was -30.2%.

With `CCCCCCC(Sc1n[nH]c(=O)[nH]c1=O)C(=O)OCC` (stereo not given) the growth inhibition [1, 7] was 3%, the growth inhibition [1, 8] was 76% (active) and the growth inhibition ([1]; at 50.0 µM) was 61.5%. The growth inhibition [2, 7] was -1%, the growth inhibition [2, 8] was 80% (active) and the growth inhibition ([2]; at 50.0 µM) was 52.9%. The growth inhibition [3, 7] was 1%, the growth inhibition [3, 8] was 88% (active) and the growth inhibition ([3]; at 50.0 µM) was 77.6% (active). The growth inhibition [4, 7] was 3%, the growth inhibition [4, 8] was 83% (active) and the growth inhibition ([4]; at 50.0 µM) was 52%. The growth inhibition [5, 7] was 2%, the growth inhibition [5, 8] was 77% (active) and the growth inhibition ([5]; at 50.0 µM) was 43.5%. For the same compound, the growth inhibition [6, 7] was -2%, the growth inhibition [6, 8] was 89% (active) and the growth inhibition ([6]; at 50.0 µM) was 61.1%.

With `Nc1nnc2nc(C(C(=O)c3ccccc3Cl)c3nc4nnc(N)n4[nH]c3=O)c(=O)[nH]n12` the growth inhibition [1, 7] was -2%, the growth inhibition [1, 8] was -4% and the growth inhibition ([1]; at 50.0 µM) was 93.8% (active). The growth inhibition [2, 7] was 1%, the growth inhibition [2, 8] was 0% and the growth inhibition ([2]; at 50.0 µM) was 99.8% (active). The growth inhibition [3, 7] was -2%, the growth inhibition [3, 8] was -2% and the growth inhibition ([3]; at 50.0 µM) was 41.5%. For the same compound, the growth inhibition [4, 7] was -1%, the growth inhibition [4, 8] was -2% and the growth inhibition ([4]; at 50.0 µM) was 74.6% (active). For the same compound, the growth inhibition [5, 7] was -1%, the growth inhibition [5, 8] was -7% and the growth inhibition ([5]; at 50.0 µM) was 99.5% (active). For the same compound, the growth inhibition [6, 7] was 0%, the growth inhibition [6, 8] was -4% and the growth inhibition ([6]; at 50.0 µM) was 96.5% (active).
